# Results filed as inconclusive are left out. The source made the active and inactive calls. How the source made its calls: active means hit-call score of the fitted dose curve at least 0.9, where 1 is the maximum; inconclusive means response in the unintended direction; inactive means score below 0.9.
# Test: ATG_XTT_Cytotoxicity: Cytotoxicity Assessment in the Attagene TRANS-FACTORIAL HepG2 Assay (AID 2283584);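 on AC50: cells exposed to compound for 24 h before reading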
# Procedure: ATG_XTT_Cytotoxicity is a cell-based, single-readout assay that uses HepG2, a human liver cell line, with measurements taken at 24 hours after chemical dosing in a 24-well plate.ATG_XTT_Cytotoxicity is one of one assay component(s) measured or calculated from the ATG_XTT_Cytotoxicity assay. It is designed to make measurements of cell number, a form of viability reporter, as detected with […] signals by XTT cytotoxicity assay technology.Data from the assay component ATG_XTT_Cytotoxicity was analyzed into 1 assay endpoint. This assay endpoint, ATG_XTT_Cytotoxicity, was analyzed in the positive analysis fitting direction relative to DMSO as the negative control and baseline of activity. Using a type of viability reporter, loss-of-signal activity can be used to understand changes in the viability. Furthermore, this assay endpoint can be referred to as a primary readout, because the performed assay has only produced 1 assay endpoint. To generalize the intended target to other relatable targets, this assay endpoint is annotated to the cell cycle intended target family, where the subfamily is cytotoxicity.
# Human liver HepG2 cells are transiently transfected with multiple reporter transcription units (MRTUs) in 6-well plates using FuGene 6 reagent (Roche; 3 ml FuGene/1 mg DNA). The MRTU constructs are regulated by a cis-regulating element (promoter). […] A major difference between the CIS and TRANS system is that in CIS activities of endogenous TFs are measured, whereas the TRANS assay evaluates changes in activities of exogenous, chimeric NR-Gal4 proteins. […] At the end of 24 hour incubation, total RNA was isolated using TriZol reagent (Invitrogen). The isolated RNA is then reverse-transcribed using oligo(dT) primer and Mo-MLV reverse transcriptase (Invitrogen) with DNAse I (Ambion) treatment for 30 min. The one-tenth of the produced cDNA was amplified by PCR using Taq DNA polymerase (Invitrogen) and two reporter sequence-specific primers. The PCR products were fluorescently labeled by primer extension with 6-arboxyfluorescein (6-FAM) 5'-labeled reporter sequence-specific primer (2 min at 95 C, 20 s at 68 C and 10 min at 72 C) and these products were digested with 5U of HpaI (New England Biolabs) for 2h at 37 C. The fragments were purified using Qiaquick PCR columns (Qiagen), analyzed on an ABI 3130xL genetic analyzer (Applied Biosystems) with peak positions identified by using a set of X-rhodamine (ROX)-labeled MapMarker1000 molecular weight standards (BioVentures). The raw capillary electrophoresis data was processed using Attagraph software (Attagene).
SMILES,AC50,outcome
Oc1ccc(C2(c3ccc(O)cc3)c3ccccc3-c3ccccc32)cc1,34.9 µM (active),
c1ccc2c(c1)CCCC2,,inactive
C=Cc1cccc(CCl)c1,,inactive
O=CNC(N1CCN(C(NC=O)C(Cl)(Cl)Cl)CC1)C(Cl)(Cl)Cl (stereo not given),,inactive
O=[N+]([O-])O.O=[N+]([O-])O.[Cd],12.3 µM (active),
CSc1nc(N=[N+]=[N-])nc(NC(C)C)n1,,inactive
CN(C)CCC#N,,inactive
CC(C)(c1cc(Cl)c(O)c(Cl)c1)c1cc(Cl)c(O)c(Cl)c1,,inactive
O=C(O)C(Br)Br,,inactive
CCOC(=O)COc1ccc(Cl)cc1Cl,,inactive
ClCCCCCCCl,,inactive
Cc1ccc(N(SC(F)(Cl)Cl)S(=O)(=O)N(C)C)cc1,38.7 µM (active),
N#Cc1cc(I)c(O)c(I)c1,,inactive
C[N+](C)(C)CC(=O)[O-],,inactive
O=C(O)c1cc[c]([Hg][Cl])cc1,,inactive
CC(C)(C)C(O)C(Oc1ccc(-c2ccccc2)cc1)n1cncn1 (stereo not given),,inactive
CC(C)CCCCCCCOP(=O)(Oc1ccccc1)Oc1ccccc1,,inactive
CCNCC,,inactive
NNc1ccccc1,,inactive
CC=Cc1ccc2c(c1)OCO2,,inactive

SMILES,AC50,outcome
Oc1ccc(Cl)cc1,,inactive
C=CC(=O)OCCO,,inactive
CCCCCCCCCCCC#N,,inactive
CCC(C)c1cc([N+](=O)[O-])cc([N+](=O)[O-])c1OC(=O)C=C(C)C (stereo not given),,inactive
CC(C)(C)C(=O)CCl,,inactive
Nc1cc(Cl)cc(Cl)c1,,inactive
O=S(=O)(O)O,,inactive
CCC(C)(C)O,,inactive
COc1ncc(F)c2nc(S(=O)(=O)Nc3c(F)cccc3F)nn12,,inactive
N#Cc1cccc(C#N)c1,,inactive
CC(=O)c1cc2c(cc1C)C(C)(C)C(C)CC2(C)C (stereo not given),,inactive
CCC(Br)(CC)C(=O)NC(N)=O,,inactive
Nc1ccc(-c2ccc(N)c(N)c2)cc1N,,inactive
C#CC1(O)CCCCC1,,inactive
CCOC(=O)C1OC1(C)c1ccccc1 (stereo not given),,inactive
O=P(O)(Oc1ccccc1)Oc1ccccc1,,inactive
N#CCCCl,,inactive
Nc1ccccc1C(=O)Oc1ccc2ccccc2c1,,inactive
O=C(NCNC(=O)NC1C(=O)NC(=O)N1CO)NC1C(=O)NC(=O)N1CO (stereo not given),,inactive
CC(C)C#N,,inactive
